Rows were chosen to be rich in hits. Some 4.8% of all compounds tested hit in one or more screens of this group.
Mdm2 MdmX PPI = inhibitors of human Mdm2-MdmX association, primary screen, cell-based, luminescence, split luciferase, SaOS-2, uHTS | hit rate 3% among 330,000 | inhibition, % at 8 µM | Protein Mdm4 (Homo sapiens) + E3 ubiquitin-protein ligase Mdm2 (Homo sapiens), … | AID 485346, 2010 | SaOS-2 split-luciferase Mdm2/MdmX complementation;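 active = inhibition of at least 50% at 8 µM in the primary screen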
MPTP block = mitochondrial permeability transition pore inhibitors, primary screen, biochemical, isolated mouse mitochondria, absorbance; Ca2+ swelling absorbance, 30 min; inhibition, % at 10 µM; hit rate 1.4% among 360,000; AID 602449, 2012;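 active = inhibition of 50% or more, scaled per plate between neutral and stimulator controls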;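 note: 0% = DMSO wells given calcium and 100% = 1 mM EGTA wells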
CSC inhib = cancer stem cell viability inhibitors, primary screen, luminescence; cancer stem cell-like cells viability; inhibition, % at 7.5 µM; hit rate 1.1% among 300,000; in the data active = inhibition above about 75%; inconclusive = no clear call, values can overlap the other calls; tested in HMLE shEcad cells
Calb FLC = C. albicans growth inhibition with fluconazole, primary screen, CaCi-2 strain, Alamar Blue fluorescence; C. albicans CaCi-2 (fluconazole-resistant clinical isolate) + fluconazole, 48 h; growth inhibition, % (test concentration not listed); hit rate 0.57% among 300,000; AID 1979, 2009;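 active = growth inhibition above about 58% in most replicates, limit read from the data, passing the limit was not always enough; inconclusive = exactly half the replicates above a set limit; inactive = most replicates below a set limit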;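 note: all wells also contain fluconazole at 8 µg/ml as a sub-toxic cotreatment; 0% = median of DMSO wells and 100% = median of geldanamycin control wells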
Beta cell apopt = inhibitors of cytokine-induced beta cell apoptosis, primary screen, luminescence | INS-1E cytokine-induced death, ATP luminescence, 48 h; percent of positive-control rescue, neutral wells zero | protection from apoptosis, % (no concentration beside the values) | hit rate 0.8% among 300,000 | AID 435005, 2010;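 active = Every replicate reaches about 75%, or at least half do and their mean reaches it too, limit read from the data; inconclusive = At least half of replicates reach the limit but their mean does not; inactive = Under half of replicates reach the limit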;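 note: 0% = cytokine-treated negative control wells and 100% = positive control rescue; higher means more ATP so stronger rescue from cytokine killing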
Mdm2-MdmX conf = Mdm2-MdmX complex disruptors, retested hits, confirmation, luminescence, single concentration | AID 489028, 2010 | inhibition, % at 8 µM | shares compounds with Mdm2 MdmX PPI | Mdm2-MdmX binding, luminescent assay | hit rate 55% among 10,000; in the data active = inhibition above about 40%
Full FLuc ctr = full-length luciferase signal inhibition, confirmation, counter-screen for Mdm2/MdmX interaction inhibitor project, cell-based, single concentration, SaOS-2; shares compounds with Mdm2 MdmX PPI; SaOS-2 full-length luciferase counterscreen, luminescence; inhibition, % at 8 µM; hit rate 77% among 6,200;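 active = mean inhibition at 8 µM reaching about 37%, which flags the compound as non-specific, limit read from the data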;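 note: p53-null SaOS-2 cells with luciferase driven by a doxycycline-inducible promoter; compound on cells about two nights before reading with doxycycline added after day one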
MPTP counter = fluorescence retest of MPTP screen hits in isolated mitochondria, single concentration | shares compounds with MPTP block | membrane potential, Rhodamine 123 fluorescence | inhibition, % at 10 µM | hit rate 78% among 5,000; in the data active = inhibition above about 22%;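 note: 0% = DMSO vehicle and 100% = positive control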
MPTP abs DR = mitochondrial permeability transition pore inhibitors, dose response, biochemical, absorbance, uHTS hits | shares compounds with MPTP block | isolated mitochondria swelling | IC50, µM | hit rate 58% among 780; in the data active = IC50 below about 20 µM
MPTP counter DR = fluorescent counter-screen in isolated mitochondria, dose response, counter-screen for MPTP inhibitor project, biochemical, fluorescence, uHTS hits | IC50, µM | hit rate 49% among 780 | shares compounds with MPTP block | isolated mitochondria counterscreen, fluorescence read-out; in the data active = IC50 below about 80 µM
Active calls of the source: *; i = inactive; ? = inconclusive; / = not tested or not shown; ! = not active in a repeat.

SMILES | Mdm2 MdmX PPI | MPTP block | CSC inhib | Calb FLC | Beta cell apopt | Mdm2-MdmX conf | MPTP counter | others
CCN(CC)C(=O)c1[nH]cnc1C(=O)Nc1cccc(Cl)c1 | 17 | -1 | -8 | / | -3 | / | /
CC(C)C(=O)N[C@H]1CCC2C3CC=C4C[C@@H](O)CC[C@]4(C)C3CC[C@@]21C (some centres not stated) | 2 | 1 | -12 | / | 2 | / | /
Fc1ccc(Nc2nc(NCc3ccco3)c3ccccc3n2)cc1 | 77* | 86* | 86* | -2 | 44 | 13 | 82*
COc1cc(Cl)ccc1OC1(C)CCN(Cc2ccc3ccccc3c2)C1 (configuration not stated) | / | 4 | / | / | / | / | /
COc1ccc(C(CNC(=O)c2oc3ccc(C)cc3c2C)N2CCCCC2)cc1 (configuration not stated) | 20 | 2 | / | 1 | / | / | /
CCOC(=O)[C@@H]1[C@H]2COc3cc(OC)ccc3[C@H]2N2C(=O)N(c3ccc(C(F)(F)F)cc3)C(=O)[C@]12C | 91* | 84* | 102* | / | 108* | 18 | 90*
O=C(Nc1nc2c(s1)CCCC2)c1cccs1 | -126 | 12 | 25 | / | 20 | / | /
CSc1ccc2c(c1)C(N1CCN(C)CC1)Cc1ccccc1S2 (configuration not stated) | 69* | 104*! | ? | 55 | -4 | 29 | -17
Cc1c(Cc2ccccc2)c(=O)oc2c(C)c(OCC(=O)Nc3ccc(C#N)cc3)ccc12 | 5 | -6 | 20 | -4 | -3 | / | /
O=C(Nc1ccc(OCC(F)(F)C(F)F)c(C(F)(F)F)c1)c1ccccc1O | 94* | 106* | 1 | 7 | 122* | 92* | 77* | Full FLuc ctr=28
Cc1ccc(-n2ncc3c(SCc4cccc(C)c4)ncnc32)cc1 | -70 | 7 | 0 | -1 | 0 | / | /
CCCn1c(NC(=O)c2ccco2)nc2ccccc21 | 41 | 1 | 1 | 22 | 3 | / | /
CN1OC[C@@H]2CN(S(=O)(=O)c3cccc4ccccc34)[C@H](c3ccc(-c4ccccc4)cc3)C[C@@H]21 | / | -2 | / | / | / | / | /
O=C(Nc1ccc(Cl)c(Cl)c1)Nc1ccc(Br)cc1F | 95* | 100* | 92* | -3 | / | 93* | 74* | Full FLuc ctr=35
O=C(Nc1nc(-c2cc(Cl)sc2Cl)cs1)c1ccc(Br)s1 | 80* | 104* | 39 | 25 | / | 7 | 5
COc1ccc(OC)c(NC(=O)c2cc(-c3cc(Cl)ccc3O)n[nH]2)c1 | 88* | 85* | 62 | -46 | 35 | 75* | 61* | Full FLuc ctr=42*
O=C(NCc1cc(Cl)cc(Cl)c1)c1csc([C@@H]2O[C@H](CO)[C@H](O)[C@H](O)[C@H]2O)n1 | / | -1 | / | / | / | / | /
Cc1cccc(C2(c3cccc(C)c3)CC2C(=O)Nc2ccc([N+](=O)[O-])cc2O)c1 (configuration not stated) | 90* | 96* | / | 39 | / | 94* | 68* | Full FLuc ctr=51*
CCOC(=O)c1nc(NCc2ccccc2F)c2ccccc2n1 | 2 | 1 | / | 13 | 3 | / | /
O=C(Nc1ccc(F)cc1)Nc1ccc(N2CCCC2)c(S(=O)(=O)Nc2ccccc2Cl)c1 | 91* | 100* | -7 | -5 | -1 | 66* | 61* | Full FLuc ctr=20
Cc1ccccc1NC(=O)c1cc(C(=O)c2cc(Cl)ccc2O)cn(-c2ccccc2C)c1=O | 78* | 90* | 9 | 20 | 73 | 71* | 75* | Full FLuc ctr=50*
CC1CCC(C(C)C)C(OC(=O)Cn2c(-c3ccc(Cl)cc3)[n+](C)c3ccccc32)C1 (configuration not stated) | 100* | 54* | 61 | -4 | 100* | 96* | 79* | Full FLuc ctr=52*
Cc1ccc(-c2cc(NC=O)c3ncc(-c4cnn(C)c4)n3c2)cc1 | / | -1 | / | / | / | / | /
CCCCNC(=O)c1nc(C2CCN(S(=O)(=O)c3ccccc3C(F)(F)F)CC2)oc1-c1ccccc1 | / | 0 | / | / | / | / | /
Cn1nc(C(C)(C)C)cc1NC(=O)C1(C)CCN1C(=O)CC(c1ccccc1)c1ccccc1 (configuration not stated) | / | 0 | / | / | / | / | /
SMILES | Mdm2 MdmX PPI | MPTP block | CSC inhib | Calb FLC | Beta cell apopt | Mdm2-MdmX conf | MPTP counter | others
Cc1cc(Br)cc(/C=N/NC(=O)c2ccc3c(c2)OCO3)c1O | 68* | 65* | 84* | 47 | 88* | 67* | 49* | Full FLuc ctr=33
COc1ccc(CNC(=O)CC[C@H]2O[C@@H](n3ccc(=O)[nH]c3=O)[C@H](O)[C@@H]2O)cc1 | / | -1 | / | / | / | / | /
CC(C)Cn1c(N)c(C(=O)CSc2ccc3c(c2)OCCO3)c(=O)n(C)c1=O | 52* | 99* | -5 | 5 | 94* | 55* | 86* | Full FLuc ctr=41*
Oc1ccc(C[C@H]2CN([C@@H](Cc3cccc(O)c3)CN3CCC[C@@H]3CN3C(=S)NC[C@@H]3Cc3ccccc3)C(=S)N2CC2CCCCC2)cc1 | / | 0 | / | / | / | / | /
O=C(CN(C(=O)c1ccc(Cl)cc1)C1CCCCC1)Nc1ccc(Cl)c([N+](=O)[O-])c1 | 65* | 64* | 31 | -1 | 34 | 43* | 86* | Full FLuc ctr=72*
Cc1cc(SCC(=O)N/N=C/c2ccc(O)cc2O)c(C)cc1Br | 61* | 91* | 96* | 101* | 55 | 66* | 56* | Full FLuc ctr=67*
Fc1ccc(Nc2nnc(C(F)(F)F)s2)cc1Cl | 73* | 75* | 48 | -7 | 46 | 68* | 86* | Full FLuc ctr=57*
COc1cc(C2NCC(c3ccc(Cl)cc3Cl)c3c2[nH]c2ccccc32)cc(OC)c1OC (configuration not stated) | 61* | 88* | 81* | 1 | 11 | 10 | -21 | MPTP abs DR=i;MPTP counter DR=>80
CCN1C(=O)[C@H]2[C@@H](c3ccc(-c4ccc(F)cc4)c(OC)c3)N3CCC[C@@]3(C(=O)OC)[C@H]2C1=O | 26 | 0 | 8 | 15 | -12 | / | /
CCOC(=O)c1c(NC(=O)CSc2c[nH]c3ccccc23)sc2c1CCCC2 | 45 | 2 | 55 | 3 | 5 | / | /
CCOc1cc(S(=O)(=O)Nc2ccccc2CC)ccc1Cl | 26 | 0 | 26 | -23 | -4 | / | /
N#CC1=C(N)Oc2cc3ccccc3cc2C1c1cccnc1 (configuration not stated) | 26 | 0 | 59 | 4 | -2 | / | /
CCCCCCCCN1C(=O)[C@H](CC(=O)N2CCOCC2)C[C@@]2(C(=O)OC)CC(C)(C)CC=C12 | / | -2 | / | / | / | / | /
CN1CCC2(CC1)Nc1nc(SCc3ccc(Cl)cc3)nn1C1=C2CN(C)CC1 | 53* | 63* | 4 | 5 | -7 | 34 | -14 | MPTP abs DR=9.7*;MPTP counter DR=>80
